Data on three compounds can be found in ChEMBL document CHEMBL3988442, “University of Dundee, Small-Polar-MMV Screening Library” (2021).

For part of these data: Entries with a potency or affinity are not part of this list. Where only a bound is given, the exact number is not on record here.

The target of assay [1] is T1, Methionyl-tRNA synthetase, putative (Leishmania donovani (strain BPK282A1)) (UniProt E9BF75).
T1 sequence (whole entry): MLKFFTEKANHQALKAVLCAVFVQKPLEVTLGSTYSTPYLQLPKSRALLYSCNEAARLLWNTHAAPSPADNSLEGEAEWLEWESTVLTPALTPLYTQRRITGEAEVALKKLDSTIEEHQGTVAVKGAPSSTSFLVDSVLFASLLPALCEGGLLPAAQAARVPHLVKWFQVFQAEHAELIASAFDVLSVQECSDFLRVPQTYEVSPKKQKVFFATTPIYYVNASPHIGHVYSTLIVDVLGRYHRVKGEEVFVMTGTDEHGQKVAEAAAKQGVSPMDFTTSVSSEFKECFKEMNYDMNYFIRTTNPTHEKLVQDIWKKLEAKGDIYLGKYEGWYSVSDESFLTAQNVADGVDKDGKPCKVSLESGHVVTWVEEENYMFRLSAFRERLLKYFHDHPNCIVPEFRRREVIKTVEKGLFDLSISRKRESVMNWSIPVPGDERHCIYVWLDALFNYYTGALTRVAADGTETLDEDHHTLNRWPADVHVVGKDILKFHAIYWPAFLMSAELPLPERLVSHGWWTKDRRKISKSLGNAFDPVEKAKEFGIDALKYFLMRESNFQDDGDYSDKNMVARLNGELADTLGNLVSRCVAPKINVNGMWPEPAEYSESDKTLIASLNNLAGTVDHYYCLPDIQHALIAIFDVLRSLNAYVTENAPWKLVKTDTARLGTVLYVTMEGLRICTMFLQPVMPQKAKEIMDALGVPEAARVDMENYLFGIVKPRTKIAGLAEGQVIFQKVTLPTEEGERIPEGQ
In words: Leishmania donovani Methionine tRNA synthetase (LdMetRS):v7. Dose response assay. More on the design: conc 80 nM, time 150 minutes. Type of assay: functional.

Assay [2] has as its target Protein translocase subunit SecA (Escherichia coli (strain K12)) (UniProt P10408). The assay is described as follows: Assay to Identify E. coli SecA ATPase Inhibitors. The assay is classed as functional. More on the design: scale not given: direction of the effect not stated beside the values. The settings on record: 30 µM.
For assay [3], the target named is T2, Ubiquitin-activating enzyme e1, putative (Leishmania donovani (strain BPK282A1)) (UniProt E9BSI1).
T2 sequence (whole entry): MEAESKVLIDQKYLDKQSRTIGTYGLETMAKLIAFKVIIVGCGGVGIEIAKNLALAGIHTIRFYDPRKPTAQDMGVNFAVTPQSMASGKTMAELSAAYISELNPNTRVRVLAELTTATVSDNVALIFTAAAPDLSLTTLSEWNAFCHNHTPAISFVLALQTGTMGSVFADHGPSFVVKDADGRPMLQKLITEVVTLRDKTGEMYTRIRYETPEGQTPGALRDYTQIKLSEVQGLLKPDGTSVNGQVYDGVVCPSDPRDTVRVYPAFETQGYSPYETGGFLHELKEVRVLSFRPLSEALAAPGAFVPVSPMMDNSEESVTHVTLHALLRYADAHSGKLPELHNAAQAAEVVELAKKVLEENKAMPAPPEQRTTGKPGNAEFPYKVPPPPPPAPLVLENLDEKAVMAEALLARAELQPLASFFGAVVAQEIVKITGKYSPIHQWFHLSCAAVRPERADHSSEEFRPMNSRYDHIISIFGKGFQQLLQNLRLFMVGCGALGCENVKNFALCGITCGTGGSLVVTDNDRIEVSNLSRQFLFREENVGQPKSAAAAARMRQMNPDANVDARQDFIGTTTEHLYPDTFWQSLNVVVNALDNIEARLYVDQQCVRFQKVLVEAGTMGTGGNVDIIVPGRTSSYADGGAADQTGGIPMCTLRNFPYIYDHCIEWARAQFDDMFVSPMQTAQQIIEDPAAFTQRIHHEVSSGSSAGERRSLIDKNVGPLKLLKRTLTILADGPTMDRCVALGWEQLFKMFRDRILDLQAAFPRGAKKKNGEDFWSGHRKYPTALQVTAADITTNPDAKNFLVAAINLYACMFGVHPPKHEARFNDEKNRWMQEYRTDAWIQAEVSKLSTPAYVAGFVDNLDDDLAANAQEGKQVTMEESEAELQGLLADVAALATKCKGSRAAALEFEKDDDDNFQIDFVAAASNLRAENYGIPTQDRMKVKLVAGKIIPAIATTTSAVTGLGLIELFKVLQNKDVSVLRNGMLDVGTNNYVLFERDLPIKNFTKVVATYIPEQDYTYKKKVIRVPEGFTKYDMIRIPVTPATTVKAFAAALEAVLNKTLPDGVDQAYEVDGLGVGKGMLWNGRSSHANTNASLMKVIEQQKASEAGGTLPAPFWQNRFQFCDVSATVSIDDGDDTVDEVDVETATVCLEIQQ
In words: Leishmania donovani Ubiquitin Activating Enzyme (LdE1). Type of assay: functional. Details: scale not given: direction of the effect not stated beside the values. The settings on record: 30 µM.

The target of assay [4] is AMP-activated protein kinase, AMPK (Homo sapiens) (UniProt P54646+O43741+P54619+Q9UGJ0+Q9Y478+Q13131+Q9UGI9). In words: AMP-dependent Kinase enzyme assay. An in vitro enzyme assay that detects ADP turnover that is directly proportional to AMPK activity. This uses naive AMPK that is activated during the assay with MK-8722. Details: scale not given: direction of the effect not stated beside the values. Type of assay: functional. The settings on record: 30 µM.

For assay [5], the target named is Sialic acid-binding Ig-like lectin 9 (Homo sapiens) (UniProt Q9Y336). The assay is described as follows: Hs-Siglec9 ALPHAscreen SOP 20170721. The settings on record: 10 µM. More on the design: scale not given: direction of the effect not stated beside the values. In general terms: In Alpha technology, singlet oxygen from a donor bead excites a nearby acceptor bead.

Assay [6] relates to Trypanosoma cruzi. In words: Trypanosoma cruzi phosphomannomutase and mannose-1-phosphate guanylyltransferase assay. More on the design: scale not given: direction of the effect not stated beside the values. The settings on record: 10 µM. Type of assay: functional.
The target in assay [7] is T3, Arginase-2, mitochondrial (Homo sapiens) (UniProt P78540).
T3 sequence (whole entry): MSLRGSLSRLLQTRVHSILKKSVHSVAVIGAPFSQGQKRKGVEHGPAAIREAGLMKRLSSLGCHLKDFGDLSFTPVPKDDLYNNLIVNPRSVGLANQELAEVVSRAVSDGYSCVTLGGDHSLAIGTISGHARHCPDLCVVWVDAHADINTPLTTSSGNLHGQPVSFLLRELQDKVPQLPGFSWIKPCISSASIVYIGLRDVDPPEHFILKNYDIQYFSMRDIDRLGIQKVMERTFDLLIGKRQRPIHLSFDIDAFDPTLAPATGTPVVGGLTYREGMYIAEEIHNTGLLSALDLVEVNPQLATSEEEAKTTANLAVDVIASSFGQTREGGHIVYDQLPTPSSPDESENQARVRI
In words: in vitro enzyme assay to detect the production of urea directly proportional to the activity of Arginase II. Type of assay: functional. Details: scale not given: in the data most compounds retested in dose-response had high values. The settings on record: 33.3 µM.

In assay [8] the target is T4, Proteasome subunit beta (Trypanosoma cruzi) (UniProt O96673).
T4 sequence (whole entry): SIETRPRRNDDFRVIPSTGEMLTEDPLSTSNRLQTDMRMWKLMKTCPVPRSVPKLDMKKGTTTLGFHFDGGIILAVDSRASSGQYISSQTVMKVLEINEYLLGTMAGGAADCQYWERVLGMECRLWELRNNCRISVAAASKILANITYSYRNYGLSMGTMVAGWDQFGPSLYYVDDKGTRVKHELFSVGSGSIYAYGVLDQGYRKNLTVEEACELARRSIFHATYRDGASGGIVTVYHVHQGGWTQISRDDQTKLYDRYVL
In words: Trypanosoma cruzi proteasome chymotrypsin-like activity (TcProtChymo) assay. Type of assay: functional. More on the design: scale not given: in the data most compounds retested in dose-response had high values. The settings on record: 9.37 µM.

Assay [9] is filed under the species Homo sapiens. In words: To identify inhibition of the IFN signalling (Jak-Stat) pathway via expression of an eGFP reporter gene under the control of an IFN-stimulated response element (ISRE) containing MxA promoter. Type of assay: functional. Details: scale not given: direction of the effect not stated beside the values. The settings on record: 30 µM. On the technique in general: In a reporter assay the amount or activity of a reporter protein is the signal.

Assay [10] deals with T5, Tyrosyl-tRNA synthetase, putative (Trypanosoma cruzi (strain CL Brener)) (UniProt Q4DSP6).
T5 sequence (whole entry): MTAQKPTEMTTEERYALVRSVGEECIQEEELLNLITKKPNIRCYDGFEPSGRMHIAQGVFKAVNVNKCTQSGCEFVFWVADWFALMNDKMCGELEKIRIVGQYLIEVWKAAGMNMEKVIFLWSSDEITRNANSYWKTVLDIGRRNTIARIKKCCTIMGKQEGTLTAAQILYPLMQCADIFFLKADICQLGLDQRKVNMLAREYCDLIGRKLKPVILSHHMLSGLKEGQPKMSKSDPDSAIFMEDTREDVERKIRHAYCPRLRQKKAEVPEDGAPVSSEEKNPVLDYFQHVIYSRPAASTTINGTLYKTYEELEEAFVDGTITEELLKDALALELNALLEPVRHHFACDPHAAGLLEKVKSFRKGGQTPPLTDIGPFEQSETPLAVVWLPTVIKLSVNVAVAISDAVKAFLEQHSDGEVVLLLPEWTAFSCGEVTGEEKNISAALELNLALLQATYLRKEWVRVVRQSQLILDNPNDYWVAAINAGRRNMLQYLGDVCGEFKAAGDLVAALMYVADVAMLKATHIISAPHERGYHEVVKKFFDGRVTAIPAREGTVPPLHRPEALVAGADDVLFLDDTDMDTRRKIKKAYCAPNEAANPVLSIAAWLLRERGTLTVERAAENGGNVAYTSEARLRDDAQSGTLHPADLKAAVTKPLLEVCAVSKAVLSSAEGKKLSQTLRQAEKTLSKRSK
In words: Trypanosoma cruzi tyrosyl tRNA synthetase (TcYRS) _High Tyrosine SOP. The assay is classed as functional. More on the design: scale not given: in the data most compounds retested in dose-response had high values. The settings on record: 30 µM.

Assay [11] has as its target T5, Tyrosyl-tRNA synthetase, putative (Trypanosoma cruzi (strain CL Brener)). The assay is described as follows: Trypanosoma cruzi tyrosyl tRNA synthetase (TcYRS) SOP. Type of assay: functional. Details: scale not given: direction of the effect not stated beside the values. The settings on record: 30 µM.
In assay [12] the target is Chromo domain-containing protein 1 (Saccharomyces cerevisiae (strain ATCC 204508 / S288c) (Baker's yeast)) (UniProt P32657). In words: ScCHD-1 Enzyme Inhibition Assay. Type of assay: functional. Details: scale not given: in the data most compounds retested in dose-response had high values. The settings on record: 30 µM.
Sequence of Chromo domain-containing protein 1 (Saccharomyces cerevisiae (strain ATCC 204508 / S288c) (Baker's yeast)) (P32657 whole entry, the tested form may be a part): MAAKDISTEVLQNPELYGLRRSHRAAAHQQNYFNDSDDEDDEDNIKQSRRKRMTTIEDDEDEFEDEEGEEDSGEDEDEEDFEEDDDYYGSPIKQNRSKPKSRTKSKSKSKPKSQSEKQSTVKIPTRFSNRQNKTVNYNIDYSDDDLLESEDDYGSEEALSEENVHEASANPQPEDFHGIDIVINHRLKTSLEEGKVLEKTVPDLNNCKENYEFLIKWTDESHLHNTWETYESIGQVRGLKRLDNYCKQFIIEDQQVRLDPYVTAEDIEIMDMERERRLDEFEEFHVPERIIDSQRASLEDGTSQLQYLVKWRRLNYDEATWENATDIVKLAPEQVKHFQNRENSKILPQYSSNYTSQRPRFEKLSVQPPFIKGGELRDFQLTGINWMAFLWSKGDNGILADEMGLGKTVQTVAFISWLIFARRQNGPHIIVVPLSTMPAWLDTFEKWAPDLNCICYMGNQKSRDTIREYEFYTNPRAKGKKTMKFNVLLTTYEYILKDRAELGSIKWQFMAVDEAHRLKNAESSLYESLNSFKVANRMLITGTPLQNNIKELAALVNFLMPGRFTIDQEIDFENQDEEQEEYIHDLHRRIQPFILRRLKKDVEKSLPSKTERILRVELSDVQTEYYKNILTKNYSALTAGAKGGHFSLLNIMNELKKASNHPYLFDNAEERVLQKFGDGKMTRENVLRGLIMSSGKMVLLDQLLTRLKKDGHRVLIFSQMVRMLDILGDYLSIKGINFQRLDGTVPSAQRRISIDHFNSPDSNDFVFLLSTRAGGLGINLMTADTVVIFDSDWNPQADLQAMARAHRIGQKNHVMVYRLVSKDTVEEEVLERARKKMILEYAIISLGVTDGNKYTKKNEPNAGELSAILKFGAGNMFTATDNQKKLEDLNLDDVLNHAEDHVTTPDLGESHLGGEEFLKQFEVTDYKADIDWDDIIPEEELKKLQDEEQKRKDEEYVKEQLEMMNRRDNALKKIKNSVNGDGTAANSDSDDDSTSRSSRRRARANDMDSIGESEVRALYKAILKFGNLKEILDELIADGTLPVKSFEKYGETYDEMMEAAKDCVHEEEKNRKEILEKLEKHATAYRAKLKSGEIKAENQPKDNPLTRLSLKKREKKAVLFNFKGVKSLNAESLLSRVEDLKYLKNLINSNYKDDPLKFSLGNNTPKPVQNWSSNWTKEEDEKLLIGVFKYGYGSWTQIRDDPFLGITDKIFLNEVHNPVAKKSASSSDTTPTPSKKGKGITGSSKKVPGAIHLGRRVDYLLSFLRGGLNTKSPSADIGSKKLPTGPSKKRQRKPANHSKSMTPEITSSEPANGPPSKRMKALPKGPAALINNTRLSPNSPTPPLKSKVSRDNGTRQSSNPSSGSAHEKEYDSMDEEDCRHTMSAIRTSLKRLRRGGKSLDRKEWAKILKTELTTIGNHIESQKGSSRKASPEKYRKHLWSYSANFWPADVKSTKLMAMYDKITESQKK

Sequence of Protein translocase subunit SecA (Escherichia coli (strain K12)) (P10408 whole entry): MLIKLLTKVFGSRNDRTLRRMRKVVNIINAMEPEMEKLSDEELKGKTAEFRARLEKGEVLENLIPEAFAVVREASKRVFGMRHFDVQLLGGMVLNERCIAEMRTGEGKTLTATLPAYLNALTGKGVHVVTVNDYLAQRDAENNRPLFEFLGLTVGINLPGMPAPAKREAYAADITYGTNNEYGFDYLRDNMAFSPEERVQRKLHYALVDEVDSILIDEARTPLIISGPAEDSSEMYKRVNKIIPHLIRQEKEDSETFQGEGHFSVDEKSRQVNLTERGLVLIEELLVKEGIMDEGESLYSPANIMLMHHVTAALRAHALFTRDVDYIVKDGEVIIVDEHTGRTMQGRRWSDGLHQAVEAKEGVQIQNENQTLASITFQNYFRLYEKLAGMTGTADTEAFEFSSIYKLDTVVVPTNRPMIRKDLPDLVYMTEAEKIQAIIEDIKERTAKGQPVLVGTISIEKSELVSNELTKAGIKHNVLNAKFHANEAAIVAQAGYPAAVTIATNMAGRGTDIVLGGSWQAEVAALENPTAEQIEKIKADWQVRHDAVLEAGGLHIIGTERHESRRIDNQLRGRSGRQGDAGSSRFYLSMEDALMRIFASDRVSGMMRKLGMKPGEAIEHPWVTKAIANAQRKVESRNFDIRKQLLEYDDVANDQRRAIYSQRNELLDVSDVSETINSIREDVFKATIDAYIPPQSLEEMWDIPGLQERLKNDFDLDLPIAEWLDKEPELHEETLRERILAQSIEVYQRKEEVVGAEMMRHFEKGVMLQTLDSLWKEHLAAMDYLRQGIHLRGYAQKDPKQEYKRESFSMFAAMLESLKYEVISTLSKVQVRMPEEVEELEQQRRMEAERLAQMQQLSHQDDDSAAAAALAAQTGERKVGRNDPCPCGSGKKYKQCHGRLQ
Sequence of Sialic acid-binding Ig-like lectin 9 (Homo sapiens) (Q9Y336 whole entry): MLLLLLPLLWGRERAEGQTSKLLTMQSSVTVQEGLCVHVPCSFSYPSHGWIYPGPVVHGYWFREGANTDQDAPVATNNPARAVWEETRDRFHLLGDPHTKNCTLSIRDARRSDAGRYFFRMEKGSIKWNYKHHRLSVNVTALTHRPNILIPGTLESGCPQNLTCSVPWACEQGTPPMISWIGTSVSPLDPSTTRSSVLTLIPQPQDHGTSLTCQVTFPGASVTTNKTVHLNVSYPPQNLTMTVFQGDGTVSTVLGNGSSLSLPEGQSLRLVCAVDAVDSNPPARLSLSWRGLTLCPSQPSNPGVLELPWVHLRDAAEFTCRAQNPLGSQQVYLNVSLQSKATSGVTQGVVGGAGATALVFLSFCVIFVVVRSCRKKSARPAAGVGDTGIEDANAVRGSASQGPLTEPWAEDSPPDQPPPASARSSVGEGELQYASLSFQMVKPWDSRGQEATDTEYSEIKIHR

As for `COC1CCCC(Nc2nc(Nc3ccc(F)c(F)c3)nc3c2cnn3C)C1` (centres undefined), the PXC50 in assay [1] (BOTTOM 3.912528548, HILLSLOPE 1.076870083, MAX_EFFECT 68.97196262, TOP 71.78159337) was 5.18; in assay [1] (BOTTOM 5.265177704, HILLSLOPE 1.728535848, MAX_EFFECT 54.8245614, TOP 53.52484427), 5.16; in assay [1] (BOTTOM 8.334941311, HILLSLOPE 1.334767366, MAX_EFFECT 54.01869159, TOP 53.22848094), 5.23; in assay [1] (BOTTOM -8.876719942, HILLSLOPE 0.681128814, MAX_EFFECT 53.21888412, TOP 100.0) it was 4.53; in [1] (MAX_EFFECT 40.38004751), less than 4; in assay [1] (MAX_EFFECT 46.81933842), less than 4.

`Cn1ncc2c(NCCO)nc(Nc3ccc(F)c(F)c3)nc21`: the PXC50 in assay [1] (BOTTOM 1.675324724, HILLSLOPE 0.887004354, MAX_EFFECT 86.8852459, TOP 97.31963994) came to 5.01; in assay [1] (BOTTOM 3.874295481, HILLSLOPE 1.000014766, MAX_EFFECT 87.03703704, TOP 93.55609097) it was 5.08; in assay [1] (BOTTOM 3.975924252, HILLSLOPE 0.806965021, MAX_EFFECT 84.10596026, TOP 99.5157675), 4.91; in [1] (BOTTOM 7.489204203, HILLSLOPE 1.122010423, MAX_EFFECT 83.60655738, TOP 90.20006383) it was 4.96; in assay [1] (BOTTOM -1.215365939, HILLSLOPE 0.665929937, MAX_EFFECT 87.19646799, TOP 108.6182019) it was 4.92.

Regarding `CC1CCCN(CC(=O)N2CCC(c3ncc4c(n3)CCNC4)CC2)C1` (centres undefined), the PXC50 in [1] (MAX_EFFECT 4.401408451) and in [1] (MAX_EFFECT 5.700712589) was less than 4 each time. The Percent Effect is -3.77% in assay [2]; 2.67% in assay [3]; 14.5% in assay [4]; -3.5% in [5]; 0.394% in assay [6]; -0.699% in assay [7]. Also, the Percent Effect in assay [8] is 5.02%; in assay [9] it was 3.99%; in assay [10], -1.06%; in assay [11], -3.85%; in assay [12] it was 2.27%.
